# According to paper PMC7862700, “An all-to-all approach to the identification of sequence-specific readers for epigenetic DNA modifications on cytosine”:
# Assays:
# Test in all cases: DAPPL (digital affinity profiling via proximity ligation, sequencing); 10 mM Tris-HCl pH 7.5, 50 mM NaCl, 1 mM DTT, 4% glycerol, room temperature, 30 min; GST-TFs on glutathione beads, 16-mer random dsDNA library, 0.1% formaldehyde crosslink after washing; high values mean tight binding
# Conditions in all cases: protein: recombinant; tags: N-terminal GST; dsDNA, one strand shown
# ERF = biological target: T1, ERF (Homo sapiens, UniProt P50548 1-548)
# T1 sequence: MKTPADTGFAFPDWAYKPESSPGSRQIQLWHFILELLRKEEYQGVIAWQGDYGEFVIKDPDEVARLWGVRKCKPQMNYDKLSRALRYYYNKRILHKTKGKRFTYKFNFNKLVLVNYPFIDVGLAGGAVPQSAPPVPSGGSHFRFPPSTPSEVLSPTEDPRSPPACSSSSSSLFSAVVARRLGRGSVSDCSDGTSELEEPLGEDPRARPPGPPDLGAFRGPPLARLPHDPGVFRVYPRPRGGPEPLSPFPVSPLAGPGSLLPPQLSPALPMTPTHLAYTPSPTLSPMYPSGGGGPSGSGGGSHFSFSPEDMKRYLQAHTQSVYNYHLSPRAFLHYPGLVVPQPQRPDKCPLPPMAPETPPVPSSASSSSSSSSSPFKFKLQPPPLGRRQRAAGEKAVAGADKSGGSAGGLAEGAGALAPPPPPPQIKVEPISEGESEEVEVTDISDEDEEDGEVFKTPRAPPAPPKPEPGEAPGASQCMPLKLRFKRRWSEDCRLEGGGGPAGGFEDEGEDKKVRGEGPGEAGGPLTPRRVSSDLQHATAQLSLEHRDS
# How it was run: (§1)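 Human transcription factors fused to GST were expressed in yeast, captured on glutathione beads, given DNA barcodes and pooled with a GST-only negative control. Pools were incubated with 200 nmole of a 16-mer random double-stranded DNA library in Tris/NaCl/DTT/glycerol buffer at room temperature for 30 min. They were then washed, crosslinked with 0.1% formaldehyde, proximity-ligated (BsaI/T4 ligase, 1 h, 37 °C), PCR-amplified and sequenced on an Illumina NextSeq500. Binding signal is each 6-mer's read frequency for a factor divided by its frequency for the GST control.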
# ETV3L = biological target: T2, ETV3L (Homo sapiens, UniProt Q6ZN32 1-361)
# T2 sequence: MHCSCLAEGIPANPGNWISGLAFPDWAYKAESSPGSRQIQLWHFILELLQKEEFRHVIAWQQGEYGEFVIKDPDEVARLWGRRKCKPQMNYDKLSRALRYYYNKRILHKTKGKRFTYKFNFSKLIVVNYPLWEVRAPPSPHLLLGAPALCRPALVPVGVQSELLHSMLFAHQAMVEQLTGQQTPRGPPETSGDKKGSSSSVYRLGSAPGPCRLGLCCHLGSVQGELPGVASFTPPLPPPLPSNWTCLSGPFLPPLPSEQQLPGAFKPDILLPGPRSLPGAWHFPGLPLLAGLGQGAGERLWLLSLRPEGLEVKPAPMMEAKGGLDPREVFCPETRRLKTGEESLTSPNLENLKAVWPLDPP
# How it was run: as §1
# ETS2 = biological target: T3, ETS2 (Homo sapiens, UniProt P15036 1-469)
# T3 sequence: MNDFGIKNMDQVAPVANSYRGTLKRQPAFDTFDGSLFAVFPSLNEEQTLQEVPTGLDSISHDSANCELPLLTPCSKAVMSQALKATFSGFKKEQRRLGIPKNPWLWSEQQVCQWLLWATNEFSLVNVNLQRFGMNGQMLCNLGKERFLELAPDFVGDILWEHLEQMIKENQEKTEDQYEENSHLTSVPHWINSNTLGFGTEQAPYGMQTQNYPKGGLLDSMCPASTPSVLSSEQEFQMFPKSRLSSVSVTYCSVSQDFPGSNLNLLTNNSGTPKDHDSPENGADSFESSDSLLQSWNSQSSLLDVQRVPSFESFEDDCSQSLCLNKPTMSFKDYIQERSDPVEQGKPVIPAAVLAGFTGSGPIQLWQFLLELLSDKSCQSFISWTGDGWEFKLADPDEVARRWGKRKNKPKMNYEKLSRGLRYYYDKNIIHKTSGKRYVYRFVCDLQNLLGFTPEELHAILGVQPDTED
# How it was run: as §1
# SPDEF = biological target: T4, SPDEF (Homo sapiens, UniProt O95238 1-335)
# T4 sequence: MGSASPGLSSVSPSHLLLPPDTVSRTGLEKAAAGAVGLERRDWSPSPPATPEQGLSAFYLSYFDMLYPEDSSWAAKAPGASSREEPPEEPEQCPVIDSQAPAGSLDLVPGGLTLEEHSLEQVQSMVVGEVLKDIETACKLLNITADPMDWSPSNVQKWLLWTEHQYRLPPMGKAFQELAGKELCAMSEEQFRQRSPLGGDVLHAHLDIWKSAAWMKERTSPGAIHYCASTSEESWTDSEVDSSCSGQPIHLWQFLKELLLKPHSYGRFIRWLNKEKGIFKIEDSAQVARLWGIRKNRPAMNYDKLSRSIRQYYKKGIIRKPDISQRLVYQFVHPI
# How it was run: as §1
# ETV7 = biological target: T5, ETV7 (Homo sapiens, UniProt Q9Y603 1-341)
# T5 sequence: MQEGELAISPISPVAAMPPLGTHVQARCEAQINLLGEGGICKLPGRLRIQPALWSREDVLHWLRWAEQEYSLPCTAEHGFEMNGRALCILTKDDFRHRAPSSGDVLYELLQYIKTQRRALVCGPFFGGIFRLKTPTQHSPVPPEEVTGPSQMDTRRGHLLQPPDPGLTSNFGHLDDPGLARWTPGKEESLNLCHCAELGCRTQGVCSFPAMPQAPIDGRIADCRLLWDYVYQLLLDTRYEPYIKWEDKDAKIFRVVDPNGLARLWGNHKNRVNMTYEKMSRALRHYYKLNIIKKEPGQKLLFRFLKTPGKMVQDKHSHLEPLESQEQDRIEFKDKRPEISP
# How it was run: as §1
# ELF5 = biological target: T6, ELF5 (Homo sapiens, UniProt Q9UKW6-2 1-255)
# T6 sequence: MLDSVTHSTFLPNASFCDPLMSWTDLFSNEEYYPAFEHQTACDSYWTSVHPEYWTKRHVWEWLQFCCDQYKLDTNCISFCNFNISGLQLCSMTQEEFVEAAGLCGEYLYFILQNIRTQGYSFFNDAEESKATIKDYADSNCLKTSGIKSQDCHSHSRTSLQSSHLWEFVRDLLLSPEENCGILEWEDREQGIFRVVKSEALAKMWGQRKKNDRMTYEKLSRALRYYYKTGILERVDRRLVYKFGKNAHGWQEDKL
# How it was run: as §1
# ETV3 = biological target: T7, ETV3 (Homo sapiens, UniProt P41162-2 1-143)
# T7 sequence: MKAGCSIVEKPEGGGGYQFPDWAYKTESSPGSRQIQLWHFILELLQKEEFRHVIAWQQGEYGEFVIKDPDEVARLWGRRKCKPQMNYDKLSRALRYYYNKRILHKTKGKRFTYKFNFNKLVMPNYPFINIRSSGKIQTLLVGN
# How it was run: as §1
# ETV6 = ETV6 (Homo sapiens, UniProt P41212 1-452)
# Sequence of ETV6 (P41212 whole entry): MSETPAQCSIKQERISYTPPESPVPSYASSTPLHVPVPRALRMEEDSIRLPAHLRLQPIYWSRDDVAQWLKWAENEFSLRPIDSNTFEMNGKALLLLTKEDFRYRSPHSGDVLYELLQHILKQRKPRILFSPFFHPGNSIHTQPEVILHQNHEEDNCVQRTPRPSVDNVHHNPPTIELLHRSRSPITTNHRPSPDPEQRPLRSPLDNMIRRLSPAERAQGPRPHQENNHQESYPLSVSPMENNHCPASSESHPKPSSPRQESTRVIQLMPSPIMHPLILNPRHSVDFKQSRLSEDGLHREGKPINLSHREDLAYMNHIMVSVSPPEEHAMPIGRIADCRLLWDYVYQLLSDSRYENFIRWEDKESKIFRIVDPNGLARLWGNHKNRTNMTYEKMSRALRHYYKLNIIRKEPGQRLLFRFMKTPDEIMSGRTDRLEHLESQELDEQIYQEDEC
# How it was run: as §1
Sequence,binding signal (ERF),binding signal (ETV3L),binding signal (ETS2),binding signal (SPDEF),binding signal (ETV7),binding signal (ELF5),binding signal (ETV3),binding signal (ETV6)
CCTCAC,"1.09 fold enrichment (6-mer frequency, TF over GST control)","1.19 fold enrichment (6-mer frequency, TF over GST control)","1.19 fold enrichment (6-mer frequency, TF over GST control)","1.24 fold enrichment (6-mer frequency, TF over GST control)","1.15 fold enrichment (6-mer frequency, TF over GST control)","1.22 fold enrichment (6-mer frequency, TF over GST control)","1.12 fold enrichment (6-mer frequency, TF over GST control)","1.07 fold enrichment (6-mer frequency, TF over GST control)"
CGTTCA,"1.2 fold enrichment (6-mer frequency, TF over GST control)","1.25 fold enrichment (6-mer frequency, TF over GST control)","1.12 fold enrichment (6-mer frequency, TF over GST control)","1.14 fold enrichment (6-mer frequency, TF over GST control)","1.07 fold enrichment (6-mer frequency, TF over GST control)","1.08 fold enrichment (6-mer frequency, TF over GST control)","1.12 fold enrichment (6-mer frequency, TF over GST control)","1.19 fold enrichment (6-mer frequency, TF over GST control)"
TAGCGG,"1.1 fold enrichment (6-mer frequency, TF over GST control)","1.12 fold enrichment (6-mer frequency, TF over GST control)","1.13 fold enrichment (6-mer frequency, TF over GST control)","1.1 fold enrichment (6-mer frequency, TF over GST control)","1.12 fold enrichment (6-mer frequency, TF over GST control)","1.12 fold enrichment (6-mer frequency, TF over GST control)","1.09 fold enrichment (6-mer frequency, TF over GST control)","1.12 fold enrichment (6-mer frequency, TF over GST control)"
TTGACC,"1.45 fold enrichment (6-mer frequency, TF over GST control)","1.46 fold enrichment (6-mer frequency, TF over GST control)","1.4 fold enrichment (6-mer frequency, TF over GST control)","1.52 fold enrichment (6-mer frequency, TF over GST control)","1.35 fold enrichment (6-mer frequency, TF over GST control)","1.37 fold enrichment (6-mer frequency, TF over GST control)","1.44 fold enrichment (6-mer frequency, TF over GST control)","1.41 fold enrichment (6-mer frequency, TF over GST control)"
TAACTT,"1.32 fold enrichment (6-mer frequency, TF over GST control)","1.47 fold enrichment (6-mer frequency, TF over GST control)","1.38 fold enrichment (6-mer frequency, TF over GST control)","1.28 fold enrichment (6-mer frequency, TF over GST control)","1.25 fold enrichment (6-mer frequency, TF over GST control)","1.44 fold enrichment (6-mer frequency, TF over GST control)","1.41 fold enrichment (6-mer frequency, TF over GST control)","1.32 fold enrichment (6-mer frequency, TF over GST control)"
GCTTAG,"1.2 fold enrichment (6-mer frequency, TF over GST control)","1.12 fold enrichment (6-mer frequency, TF over GST control)","1.11 fold enrichment (6-mer frequency, TF over GST control)","1.17 fold enrichment (6-mer frequency, TF over GST control)","1.13 fold enrichment (6-mer frequency, TF over GST control)","1.01 fold enrichment (6-mer frequency, TF over GST control)","1.19 fold enrichment (6-mer frequency, TF over GST control)","1.07 fold enrichment (6-mer frequency, TF over GST control)"
TGTATA,"1.24 fold enrichment (6-mer frequency, TF over GST control)","1.11 fold enrichment (6-mer frequency, TF over GST control)","1.1 fold enrichment (6-mer frequency, TF over GST control)","1.24 fold enrichment (6-mer frequency, TF over GST control)","1.09 fold enrichment (6-mer frequency, TF over GST control)","1.11 fold enrichment (6-mer frequency, TF over GST control)","1.04 fold enrichment (6-mer frequency, TF over GST control)","1.04 fold enrichment (6-mer frequency, TF over GST control)"
